Values joined by “and” are separate entries in the source; they are usually repeats but may differ in a detail not shown here. Identical values can stand only once. Results filed as inconclusive are left out. Unmarked numbers belong to inactive results. Active and inactive are the calls of the source. Calls come from the whole dose curve; as a rule, active = well fitted cell-killing curve with a large enough effect; inconclusive = small, poorly fitted or top-dose-only effect, or effect the other way; inactive = no such curve, though single readings can be large or run the other way.
Test: Viability qHTS for spleen associated tyrosine kinase inhibitor (SYKi) drug resistant MV4-11 cells (AID 1963824); note: nearly all actives have a fitted effect of over 35% in size
Conditions: SYKi-resistant MV4-11 viability, CellTiter-Glo, 72 h; series mostly up to 45 µM
Description: Department of Medicine, Hematology/Oncology
University Hospital Frankfurt, Germany.
Trials have shown promising clinical activity of the selective SYK inhibitor entospletinib in patients with high expressing HOXA9/MEIS1 acute leukemias. As the development of resistance mechanisms is a common problem in the use of targeted drugs, we performed a chemical library screen to identify drug sensitivities in SYK inhibitor resistant AML cells. […] Glucocorticoids are potent immunosuppressants which work in part by inhibiting the transcription of cytokine genes.
Described herein is a viability screen to look for activity in the SYK inhibitor drug resistant cell line against four NCATS compound libraries (MIPE 5.0, NPC, NPACT, and Kinase) totaling 11372 compounds. Active hits were reacquired for confirmation and further secondary assay testing.
SEQUENCE No. (e.g., 1, 2, 3, etc.); […] (e.g., Cells, Incubation, Reagent, etc.); VALUE; DESCRIPTION.
1; Media; 2uL; white, solid-bottom Corning assay plate.
2; Compounds; 23nL; Echo acoustic dispenser.
3; Cell; 5uL; 500 cells per well.
4: Incubation; 72hr; 37 C, 5% CO2, 95% humidity.
5; Reagent; 3uL; CellTiter-Glo reagent (Promega).
6; Incubation; 10min; room temperature.
7; Detection; Luminescence; ViewLux plate reader (PerkinElmer).
NOTES (numbers refer to Sequence numbers above
1. Quantitative high-throughput screening (qHTS) of small molecule compounds was conducted on drug resistant SYKi MV4-11 cell line.
2. Twenty-three nanoliter of small molecule compounds were added to each assay plates using the Echo acoustic dispenser (Beckman Coulter).
3. Cells were seeded into the assay plates at a final density of 500 cells in 5uL of media per well using the Multidrop Combi dispenser.
4. Plates were covered with stainless steel gasketed lids and incubated for 72 hours at standard cell culture conditions.
5. Viability was assessed by adding 3uL of CellTiter-Glo detection reagent (Promega).
6. Plates were covered with gasket lids and incubated for 10 minutes at room temperature.
7. Luminescence was measured on a ViewLux plate reader (PerkinElmer).
Potency is the fitted concentration of half-maximal effect.

SMILES	Potency	viability, % of control
C[C@@H]1C[C@@H](O)[C@]2(O)O[C@@H]3C[C@@]4(C=O)C(CC[C@@H]5C4CC[C@]4(C)[C@@](O)(C6=CC(=O)OC6)CC[C@]54O)C[C@H]3OC2O1 (stereo not given in full)	0.709 µM (active)	–
O=c1[nH]c2ccccc2n1C1CCNCC1	inactive	–
C[C@]12CC[C@@H](O)C[C@@H]1CC[C@@H]1[C@@H]2CC[C@]2(C)C(=O)[C@@H](Br)C[C@@H]12	11.6 µM (active)	–
C=CCC1=C(C)C(OC(=O)C2C(C=C(C)C)C2(C)C)CC1=O (stereo not given)	9.69 µM (active)	–
Oc1cccc2cccnc12	inactive	–
CC[C@@]1(O)C(=O)OCc2c1cc1n(c2=O)Cc2cc3c(OC)cccc3nc2-1	0.0114 µM (active)	–
N=c1c2c(-c3ccccc3)c(-c3ccccc3)n(Cc3ccccc3)c2ncn1C1CCC(O)CC1 (stereo not given)	0.372 µM (active)	–
C=CCOC(Cn1ccnc1)c1ccc(Cl)cc1Cl (stereo not given)	9.44 µM (active)	–
C[C@]12COC(=O)C[C@@H]1CC[C@@H]1[C@@H]2CC[C@@]2(C)[C@H]1CC[C@]2(C)O	inactive	–
Nc1ccccc1C(=O)OCC(O)CO (stereo not given)	inactive	–
C/C=C(\C)C(=O)OC1C(C)OC(OC2C(C)OC(OC3CCC4(C)C(=CCC5C4CCC4(C)C(C(C)OC6OC(COC7OC(CO)C(O)C(O)C7O)C(O)C(O)C6O)CCC54O)C3)CC2OC)C(O)C1OC (stereo not given)	–	105% [at 9.25 µM]
CC(=O)C1CCC2C3CCC4C[C@@H](O)CCC4(C)C3CCC12C (stereo not given in full)	14.6 µM (active)	–
CCOC(=O)NC(C)(C)Cc1ccc(Cl)cc1	inactive	–
O=C(N[C@H]1CN2CCC1CC2)c1cc2cccc(Cl)c2s1	20.6 µM (active)	–
COc1cc(C(=O)N2CC[C@@H](O)[C@@H](N)C2)cc2nc(-c3cc4ccccc4n3CC3CC3)n(C)c12	9.34 µM (active)	–
O=C1OC(c2ccc(O)c(S(=O)(=O)O)c2)(c2ccc(O)c(S(=O)(=O)O)c2)c2c(Br)c(Br)c(Br)c(Br)c21	inactive	–
Cc1c(Cl)c(OCC(=O)N2CCN(C)CC2)nc2sc(C(=O)NC3CC3)c(N)c12	inactive	–
C[C@@H](N)[C@@H](O)c1ccccc1	inactive	–
O=C1N[C@@H](Cc2ccccc2)CN2CCCC[C@@H]12	inactive	–
O=C(O)C(=O)c1cn(Cc2ccccc2)c2ccc(-c3ccc(OC(F)(F)F)cc3)cc12	20.6 µM (active)	–

SMILES	Potency	viability, % of control
CN1Cc2c(ccc3c2OCO3)[C@@H]2[C@H]1c1cc3c(cc1C[C@@H]2O)OCO3	2.55 µM (active)	–
Clc1ccc(N2C[C@H]3CC[C@@H](C2)N3)nn1	inactive	–
CC1=CC2/C=C(\C)CCC(O)C3OC(C)(C)OC3CC(=O)OC23C(=O)NC(CC(C)C)C3C1C (stereo not given)	12.6 µM (active)	–
CCCCN1[C@@H]2CC[C@H]1CC(OC(c1ccc(F)cc1)c1ccc(F)cc1)C2 (stereo not given in full)	8.2 µM (active)	–
COC1C(O)C(C)OC(OC2C(CO)O[C@@H](O[C@@H]3CC4CCC5C(CC[C@]6(C)[C@@H](C7=CC(=O)OC7)CC[C@]56O)[C@@]4(C)[C@H](O)C3)C(O)C2O)C1O (stereo not given in full)	0.217 µM (active)	–
C=C1C[C@]2(O)[C@@]3(C)CCC(=O)C(C)(C)C3=C(O)C(=O)[C@@]2(C)[C@@H]2C(=O)O[C@@](C)(C(=O)OC)C(=O)[C@@]12C	inactive	–
ClCc1cccc(Cl)c1	inactive	–
C=CCN1CC[C@]23c4c5ccc(O)c4O[C@H]2[C@@H](O)CC[C@@]3(O)[C@H]1C5	inactive	–
O=C(O)c1ccc2[nH]cc(CCCCN3CC=C(c4ccccc4)CC3)c2c1	inactive	–
CC(C)(C)c1cc(C=C(C#N)C#N)cc(Br)c1O	16.6 µM (active)	–
C[C@H]1O[C@@H](O[C@H]2[C@@H](O)C[C@H](O[C@H]3[C@@H](O)C[C@H](O[C@H]4CC[C@@]5(C)[C@H](CC[C@@H]6[C@@H]5CC[C@]5(C)[C@@H](C7=CC(=O)OC7)CC[C@]65O)C4)O[C@@H]3C)O[C@@H]2C)C[C@H](O)[C@@H]1O	47.3 nM (active) and 38.5 nM (active)	–
CCC1(C2=NCCN2)Cc2ccccc2O1 (stereo not given)	inactive	–
COC(=O)[C@]12CCC(C)(C)C[C@@H]1[C@@H]1C(=O)C=C3[C@]4(C)C=C(C#N)C(=O)C(C)(C)[C@@H]4CC[C@@]3(C)[C@]1(C)CC2	0.326 µM (active)	–
Cc1ncc(OC[C@@]2(c3cccc(F)c3)C[C@H]2C(=O)Nc2ccc(F)cn2)c(C)n1	inactive	–
CO/C1=C/C(C)=C\[C@@H](C)[C@@H](O)[C@@H](C)C/C(C)=C\C=C/[C@H](OC)[C@@H]([C@@H](C)[C@@H](O)[C@H](C)[C@@]2(O)C[C@@H](O)[C@H](C)[C@@H](C(C)C)O2)OC1=O	0.0221 µM (active)	–
CCC1(O)CCC2C3CCC4=CC(=O)CCC4C3CCC21CC (stereo not given)	14.6 µM (active)	–
O=C(N[C@@H](COc1ccc2[nH]c(=O)[nH]c2c1)c1ccccc1)c1cccn(Cc2ccc(F)c(F)c2)c1=O	11.6 µM (active)	–
CO[C@H]1[C@H](O)[C@H](O[C@H]2CC[C@]3(C=O)C4CC[C@]5(C)[C@H](C6=CC(=O)OC6)CC[C@]5(O)C4CC[C@@H]3C2)O[C@@H](C)[C@@H]1O (stereo not given in full)	0.02 µM (active)	–
Nc1ncnc2c1ncn2[C@@H]1O[C@@H]2COP(O)(=S)O[C@H]2[C@H]1O (stereo not given in full)	–	81% [at 9.25 µM]
CN=C(NS(=O)(=O)c1ccc(Cl)cc1)N1C[C@H](c2ccccc2)C(c2ccc(Cl)cc2)=N1	20.6 µM (active)	–
